# TGFb inhibitor – qHTS for Inhibitors of TGF-b; HepG2 CAGA-GFP TGF-b/SMAD3 reporter, GFP fluorescence, 18 h; TGF-beta stimulated, 500 pg/mL final; Potency, µM (highest dose often 46.1 µM), without a hit: at the highest dose activity, negative = inhibition, hits mostly inhibitors; hit rate 1.2% among 410,000; AID 588855, 2011; also: % is scaled to controls: 0 for no effect and ±100 for the full control effect; nearly all actives have a fitted effect of over 65% in size
#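 Cell-based qHTS in HEPG2 carrying a CAGA-GFP Smad reporter; compounds added before 500 pg/mL final TGF-beta, 18 h incubation at 37 degrees C, GFP fluorescence quantified per cell by imaging cytometry.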
# KB-V1 MDR tox – qHTS assay for MDR1-selective chemotherapeutics: Primary screen using the drug-selected MDR subline cells KB-V1; AID 1347076, 2019; hit rate 3.4% among 400,000; KB-V1 MDR cells viability, CellTiter-Glo, 72 h; Potency, µM (series often up to 46.1 µM), usual class: cytotoxic; also: % is scaled to controls: 0 for no effect and ±100 for the full control effect; nearly all actives have a fitted effect of over 60% in size
#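 Potencies derive from concentration-effect curves fitted to normalized luminescence (CellTiter-Glo) of KB-V1 cells treated for 72 h at 37 degrees C in phenol-red-free DMEM containing 10% FBS.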
# HepG2 tox-1 – qHTS for Inhibitors of TGF-b: Cytotox Counterscreen. AID 588856, 2011. Potency, µM (titrated, usually from 46.1 µM), for inactives: at the top dose activity change, negative = cytotoxicity, hits mostly cytotoxic. hit rate 0.76% among 410,000. HepG2 CAGA-GFP viability, ATP luminescence, 18 h
#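 HepG2 CAGA-GFP cells (1000/well, DMEM with 1% FBS) received compound, then TGF-beta at 500 pg/mL final, and were incubated 18 hours at 37 degrees C. Viability was read by CellTiter-Glo luminescence. Media-only wells were set as complete cell-killing and DMSO as no toxicity.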
# ATXN2 expr inh – Primary qHTS for Inhibitors of ATXN expression; HEK-293 ATXN2-luciferase reporter, luminescence, 24 h; Potency, µM (series often up to 57 µM), for inactives: at the highest dose activity change, negative = inhibition, hits mostly inhibitors; hit rate 0.72% among 360,000; also: % is scaled to controls: 0 for no effect and ±100 for the full control effect; nearly all actives have a fitted effect of over 55% in size
#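 qHTS (up to 57 uM final) was run with 24 h compound exposure of reporter cells at 37 °C. Each well was multiplexed: SteadyGlo luminescence measured ATXN2-luciferase expression after a fluorogenic Gly-Phe-AFC viability readout (25 uM final).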
# ATXN viability – Viability Counterscreen for Primary qHTS for Inhibitors of ATXN expression; S2 cells (HEK-293 line with an ATXN2-luciferase reporter) viability, CellTiter-Fluor protease fluorescence, 24 h; hit rate 0.49% among 400,000; Potency, µM (titrated, usually from 56.7 µM), hits mostly cytotoxic; AID 651635, 2014; also: nearly all actives have a fitted effect of over 40% in size
# KB-3-1 cytotox – qHTS assay for MDR1-selective chemotherapeutics: Primary screen using the parental adenocarcinoma cell KB-3-1; AID 1347075, 2019; Potency, µM (series often up to 46.1 µM), usual class: cytotoxic; KB-3-1 viability, CellTiter-Glo ATP luminescence, 72 h; hit rate 1.4% among 400,000; also: % is scaled to controls: 0 for no effect and ±100 for the full control effect; nearly all actives have a fitted effect of over 60% in size
#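 Here the drug-naive KB-3-1 line serves as comparator for MDR sub-line selectivity; cells received compound titrations, 72 h at 37 °C, then CellTiter-Glo readout.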
# TGFb confirm – qHTS for Inhibitors of TGF-b: Confirmation of Cherry Picks; HepG2 CAGA-GFP TGF-b reporter, GFP fluorescence, 18 h; cells stimulated with TGF-beta, 500 pg/mL; hit rate 63% among 1,600; Potency, µM (titrated, usually from 46.1 µM), inactives show at the highest dose activity, negative = inhibition, most hits filed as inhibitors; shares compounds with TGFb inhibitor; also: % is scaled to controls: 0 for no effect and ±100 for the full control effect; nearly all actives have a fitted effect of over 65% in size
# HepG2 tox-2 – qHTS for Inhibitors of TGF-b: Cytotox Counterscreen for Cherry Picks; shares compounds with TGFb inhibitor; HepG2 CAGA-GFP viability, ATP luminescence, 18 h; cells stimulated with TGF-beta, 500 pg/mL; Potency, µM (highest dose often 46.1 µM), inactives show at the highest dose activity, negative = cytotoxicity, most hits filed as inhibitors; hit rate 27% among 1,600; AID 720535, 2013; also: % is scaled to controls: 0 for no effect and ±100 for the full control effect; nearly all actives have a fitted effect of over 70% in size
# CCL64 TGFb inh – qHTS for Inhibitors of TGF-b: CCL64 Cells Orthogonal Assay for Cherry Picks. shares compounds with TGFb inhibitor. CCL64 CAGA-GFP reporter, TGF-b stimulated, GFP fluorescence, 18 h. Potency, µM (titrated, usually from 46.1 µM), for the others: at the top dose activity, negative = inhibition, most hits filed as inhibitors. hit rate 41% among 1,600. AID 720536, 2013; also: nearly all actives have a fitted effect of over 65% in size
# COP TGFb inh – qHTS for Inhibitors of TGF-b: Hit Validation in HepG2 Cells using COP promoter; hit rate 3% among 1,600; HepG2 COP-GFP TGF-b reporter, GFP fluorescence, 18 h; cells stimulated by added recombinant TGF-beta; Potency, µM (series often up to 46.1 µM), inactives show at the highest dose activity, negative = inhibition, hits mostly inhibitors; shares compounds with TGFb inhibitor; also: nearly all actives have a fitted effect of over 70% in size
# The depositor's hits bear a star; i = inactive; u = inconclusive; x = no result given; ! = repeats disagree. The list is not random: actives were taken first. Their share in the collection is about 5.9%. Calls follow the shape of the dose curve; as a rule, active = well fitted curve in the direction sought with a large enough effect; inconclusive = small, poorly fitted or top-dose-only effect, or another doubt; inactive = no such curve, though single readings can be large; an effect the other way counts as inactive or inconclusive. Potency is read from the fitted curve at half-maximal effect.
SMILES,TGFb inhibitor,KB-V1 MDR tox,HepG2 tox-1,ATXN2 expr inh,ATXN viability,KB-3-1 cytotox,TGFb confirm,HepG2 tox-2,CCL64 TGFb inh,COP TGFb inh
CCOc1ccc(CN2CCN(C(=O)c3cccc4ccccc34)CC2)cc1,u,i,-40.7%,u,i,i,9.2µM*,u,3.0%,1.8%
NC(=O)c1oc2ccccc2c1NC(=O)c1ccc([N+](=O)[O-])o1,7.08µM*,7.31µM*,-31.1%,u,u,3.66µM*,4.61µM*,23.1µM*,u,51.5%
CCCc1nc([N+](=O)[O-])c(S(=O)(=O)c2ccccc2)n1CC(C)C,10µM*,i,-64.1%,u,u,u,20.6µM*,u,16.4µM*,28.4%
COc1cc(/C=C(/C(=O)c2cccs2)c2nc3ccccc3[nH]2)ccc1O,15.8µM*,16.4µM*,-21.5%,u,u,u,7.31µM*,13µM*,13µM*,71.3%
O=C(Nc1cccc(F)c1)C1CCN(S(=O)(=O)c2cccc3nsnc23)CC1,u,x,-42.5%,x,x,x,x,x,x,x
Cc1nn(-c2ccc(F)cc2)c(C)c1NS(=O)(=O)c1ccc2ccccc2c1,10µM*,u,-30.0%,u,u,i,u,u,u,20.0%
CCc1cc(CC)c(/C=N/NC(N)=O)c(CC)c1,u,i,-15.4%,-28.7%,i,i,x,x,x,x
O=C(Cc1csc(NC(=O)Nc2ccc(Cl)cc2)n1)NC1CCCC1,11.2µM*,u,-23.0%,3.4%,i,u,16.4µM*,-27.7%,u,23.4%
CCn1c(C(=O)N2CCCC(C(=O)NCCc3ccc(C)cc3)C2)cc2sccc21 (stereo not drawn),12.6µM*,16.4µM*,-26.4%,u,u,u,u,-21.0%,-25.2%,-7.4%
CCOc1ccc2nc(Cl)c(C3CC(c4ccc(C)cc4)=NN3C(=O)CCCC(=O)O)cc2c1 (stereo not drawn),0.6%,i,-44.7%,5.5%,i,i,x,x,x,x
CCCn1c(C(C)Nc2nc(-c3ccc(C)cc3)cs2)nc2ccccc21 (stereo not drawn),11.2µM*,i,-16.5%,-14.6%,u,u,u,u,u,42.7%
O=C1c2ccc3c4c(ccc(c24)C(=O)N1c1cccc(O)c1)CC3,-7.8%,i,-7.4%,-13.1%,i,i,x,x,x,x
COc1ccc(/C=N/NC(=O)c2nn(C)cc2Br)cc1CSCc1ccco1,6.0%,x,-3.7%,4.9%,i,x,x,x,x,x
Cc1ccccc1C(C(=O)NC1CCCCC1)N(C(=O)Cn1ccnc1C)c1cccc(F)c1 (stereo not drawn),x,x,x,18.6%,x,x,x,x,x,x
CCOC(=O)C1CCCN(C(=O)/C=C/c2ccc(Cl)cc2)C1 (stereo not drawn),4.9%,i,10.6%,-5.7%,i,i,x,x,x,x
COc1ccccc1Cc1c(-c2cccc(Cl)c2)nc2ccc(Br)cn12,u,i,-46.6%,19.5%,i,i,x,x,x,x
Cn1cnnc1Sc1ccc(CN2CCOc3ccc(C4=Cc5ccccc5CC4)cc3C2)o1,x,x,x,x,i,x,x,x,x,x
CCOc1ccc(N/C(N)=N/c2nc(C)cc(C)n2)cc1,u,i,-27.6%,x,u,i,-28.2%,-26.1%,u,7.7%
O=C(c1ccc(Br)cc1)N(Cc1nc2ccccc2c(=O)[nH]1)C1CCCC1,11.2µM*,u,-13.3%,-33.4%,i,16.4µM*,23.1µM*,-24.7%,-9.6%,19.4%
Cc1ccc(OCCNC(=O)/C=C/c2ccc([N+](=O)[O-])cc2)cc1C,u,u,-0.5%,-7.0%,i,u,-23.3%,-1.6%,-8.6%,1.7%
Cc1ccc(CNC(=O)c2cc3c(=O)n(Cc4cccnc4)ccc3nc2C)cc1,-1.4%,i,2.9%,-32.4%,u,u,x,x,x,x
C[C@@H]1CCCCO[C@@H](CN(C)C(=O)C2CCCCC2)[C@@H](C)CN([C@H](C)CO)C(=O)c2cc(NC(=O)NC3CCCCC3)ccc2O1,-8.0%,i,-45.3%,u,u,i,x,x,x,x
COc1cc(C=CC(=O)c2ccccc2)cc(OC)c1OC,10µM*,23.1µM*,-92.6%,u,i,u,18.4µM*,u,16.4µM*,36.5%
Cc1ccc(S(=O)(=O)N2CCN(c3nc(CN4CCCC4)nc4sc(C)c(C)c34)CC2)cc1,u,i,-38.0%,-34.0%,u,i,x,x,x,x
N/C(=N\O)c1cn(Cc2ccccc2Cl)c2ccccc12,17.5%,i,-3.2%,-9.1%,i,i,x,x,x,x
CCOC(=O)c1ccccc1NS(=O)(=O)c1ccccc1,-3.3%,u,-27.4%,4.7%,i,i,x,x,x,x
COc1ccc(/C=N/Nc2nncn2N)cc1Br,u,i,-105.0%,-18.8%,i,i,x,x,x,x
CCOC(=O)C1CCCN(C(=O)Cc2ccc(C)cc2)C1 (stereo not drawn),10µM*,i,4.2%,-16.2%,i,i,-7.2%,-2.0%,23.9%,-9.8%
